In the library only some 2.5% were active in any assay of this set; here they are far more common.
miR-21 reporter: qHTS Assay for Modulators of miRNAs and/orActivators of miR-21 | HeLa miR-21 FLuc reporter, luciferase, 48 h | Potency, µM (highest dose often 38.3 µM), most hits filed as activators | 340,000 tested, under 10 active | AID 2288, 2010;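 also: miR-21 action dims this reporter so a rising signal means less miR-21 action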
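Compounds were titrated across several concentrations (up to approximately 40 uM) and incubated 48 hours with HeLa miR-21-FLuc reporter cells (miR-21 target sequence downstream of FLuc, endogenous miR-21). Readout was firefly luciferase luminescence after lytic detection reagent.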
Anesthetic bind: qHTS Assay for Identification of Novel General Anesthetics | Ferritin light chain (Equus caballus), P02791 | AID 485281, 2010 | 0.074% of 350,000 active | apoferritin/1-aminoanthracene competitive binding, fluorescence | Potency, µM (series often up to 77.5 µM), hits mostly inhibitors; also: nearly all actives have a fitted effect of over 20% in size
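Apoferritin-based anesthetic binding model; compound displacement of fluorescent 1-AMA measured as endpoint fluorescence after 10 minutes at room temperature, scaled to free-ligand and complex controls.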
ClpP mod: qHTS Assay for Activators of ClpP; ATP-dependent Clp protease proteolytic subunit (Bacillus subtilis (strain 168)), P80244; purified B. subtilis ClpP, FRET peptide cleavage, 20 min; Potency, µM (top dose mostly 57.5 µM); 1.9% of 340,000 active; AID 651965, 2013; active = well fitted falling curve with a large enough effect; inconclusive = small, poorly fitted or top-dose-only effect; inactive = no such curve, though single readings can be large or run the other way; also: the source files actives as falling curves though it sought activators and does not explain the sign; nearly all actives have a fitted effect of over 65% in size
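FRET quenching reversal measured ClpP activation: 10 microg/mL B. subtilis ClpP at pH 8 with the FRET-FV decapeptide, read at 430 nm after 320 nm excitation. The 20-min minus 0-min signal was scaled between DMSO/no-enzyme wells and ADEP (5.8 microM final).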
TrxR1 inh: qHTS Assay for Inhibitors of Mammalian Selenoprotein Thioredoxin Reductase 1 (TrxR1): qHTS; Potency, µM (highest dose often 114 µM), usual class: inhibitors; 1% of 390,000 active; Thioredoxin reductase 1, cytoplasmic (Rattus norvegicus), O89049; recombinant rTrxR1, NADPH fluorescence consumption, selenite substrate; also: nearly all actives have a fitted effect of over 65% in size
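Rat TrxR1 (90 nM in the dispensed reagent) was pre-reduced with 400 uM NADPH for 5 min at room temperature, then incubated with compound for 15 min. After 400 uM selenite was added, NADPH fluorescence (Ex 340/Em 450 nm) was followed for 8 min.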
TrxR1 substrate: qHTS Assay for Substrates of Mammalian Selenoprotein Thioredoxin Reductase 1 (TrxR1): qHTS. purified TrxR1 substrate turnover, NADPH consumption readout. Potency, µM (top dose mostly 114 µM). 0.01% of 390,000 active. AID 588456, 2011; also: nearly all actives have a fitted effect of over 50% in size
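Rat TrxR1, dispensed at 90 nM, was prereduced with 400 uM NADPH (final) for 5 min at ~22 deg C, then incubated with compound 15 min before 400 uM selenite. A first-read NADPH fluorescence drop versus no-compound background flagged substrates.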
Large screens that a line does not name were inactive. Unless noted, calls follow the shape of the dose curve; as a rule, active = well fitted curve in the direction sought with a large enough effect; inconclusive = small, poorly fitted or top-dose-only effect, or another doubt; inactive = no such curve, though single readings can be large; an effect the other way counts as inactive or inconclusive.

COc1ccc(N2C(=O)/C(=C/c3ccc(C)o3)C(=O)NC2=S)cc1	TrxR1 inh 20µM
CCOP(=S)(OCC)Oc1cc(C)nc(N(CC)CC)n1	none (no result: miR-21 reporter, ClpP mod, TrxR1 inh, TrxR1 substrate)
CNC(=O)COC(=O)c1ccc(-c2nc3ccccc3s2)s1	ClpP mod 6.31µM
Cc1ccc(N2C(=O)/C(=C/c3ccc(CN(CCC#N)S(C)(=O)=O)o3)C(=O)NC2=S)cc1C	none (no result: ClpP mod, TrxR1 inh, TrxR1 substrate)
CCOC(=O)c1cccc(NC(=O)NCc2ccc3c(c2)CCN3C(=O)c2ccccc2)c1	none
Nc1ccccc1C(=O)OCC(=O)c1ccc2c(c1)OCCO2	Anesthetic bind inconclusive
COC(=O)C12CCc3c(ccc4cc(OC)ccc34)C1=CC(=O)C2 (centres undefined)	ClpP mod 28.2µM (no result: miR-21 reporter, Anesthetic bind)
O=C(CNC(=O)c1ccc(Cl)cc1)OCC(=O)c1ccc2c(c1)OCCO2	Anesthetic bind 10µM
CCOc1cc(C=C2C(=O)NC(=O)NC2=O)ccc1OCC(=O)N1CCOCC1	TrxR1 inh inconclusive
CCOP(=O)(OCC)C(NC(=O)c1cccc(C)c1)C(Cl)(Cl)Cl (centres undefined)	none
O=C1NC(=O)N(c2ccc3c(c2)OCO3)C(=O)/C1=C/c1ccsc1	TrxR1 inh 35.5µM
Nc1cccc2cccc([N+](=O)[O-])c12	ClpP mod 15.8µM (no result: miR-21 reporter, Anesthetic bind)
CCOC(=O)c1ccc(N=C(CC)c2c(O)n(C)c(=O)n(C)c2=O)cc1	ClpP mod 25.1µM
O=C1NC(=O)N(c2ccc(Cl)cc2)C(=O)/C1=C\c1ccc(Sc2nc3ccccc3[nH]2)o1	TrxR1 inh 12.6µM (no result: ClpP mod)
CCOP(=O)(OCC)C(NC(=O)c1cccc([N+](=O)[O-])c1)C(Cl)(Cl)Cl (centres undefined)	ClpP mod 31.6µM
CCOC(=O)c1ccccc1N	none (no result: miR-21 reporter, Anesthetic bind)
O=C1NC(=O)N(c2ccc3c(c2)OCO3)C(=O)/C1=C/c1cccs1	TrxR1 inh 44.7µM (no result: ClpP mod)
COc1ccc(C(=O)CN2CCOCC2)cc1	none (no result: miR-21 reporter, Anesthetic bind)
CCOP(=S)(OCC)Oc1ncn(-c2ccccc2)n1	none (no result: miR-21 reporter, ClpP mod, TrxR1 inh, TrxR1 substrate)
Cc1oc2ccc(O)c(CN3CCCCCC3)c2c1C(=O)Nc1cccc(Cl)c1C	miR-21 reporter inconclusive
Cc1cc(/C=C2\C(=O)NC(=O)N(c3ccc(Cl)cc3)C2=O)c(C)n1-c1sc2c(c1C#N)CCCC2	TrxR1 inh 50.1µM
CC(C)C[C@H]1C(=O)N2CCC[C@H]2[C@]2(O)O[C@](NC(=O)[C@@H]3C=C4c5cccc6[nH]c(Br)c(c56)C[C@H]4N(C)C3)(C(C)C)C(=O)N12	TrxR1 inh inconclusive (no result: miR-21 reporter, ClpP mod)
N=C(N)c1ccc(-c2ccc(-c3ccc(C(=N)N)cc3)o2)cc1	TrxR1 inh inconclusive (no result: miR-21 reporter, Anesthetic bind)
CN1CCN(c2ccc(/C=C3\C(=O)NC(=S)N(c4cccc(Br)c4)C3=O)o2)CC1	TrxR1 inh inconclusive
O=C(Nc1ccc(Br)cc1C(=O)O)c1ccc2c(c1)C(=O)N(Cc1ccccc1)C2=O	Anesthetic bind inconclusive
COc1ccc2c(c1)c(C(=O)O)c(C)n2CC(C)C	none
COC(=O)c1[nH]c2ccc(C)cc2c1NC(=O)Oc1ccccc1	ClpP mod 35.5µM
COCOC1CCC2C3CCC4=CC(=O)CCC4=C3C=CC12C (centres undefined)	TrxR1 inh 39.8µM (no result: miR-21 reporter, Anesthetic bind)
Cc1ccc(/C=C2\C(=O)NC(=S)N(c3cccc(F)c3)C2=O)o1	TrxR1 inh 7.94µM
O=C(Oc1ccc(Cl)c2ccccc12)N1CCCCC1	Anesthetic bind inconclusive, ClpP mod 28.2µM
ClCCN(CCCl)/C(=C\c1ccccc1)c1ccnc2ccccc12	TrxR1 inh inconclusive (no result: miR-21 reporter, Anesthetic bind)
Cc1ccc(C)c(N2CCN(c3nc4ccc(Cl)cc4n4cnnc34)CC2)c1	none
COc1ccc(-n2c(=S)[nH]c3c(sc(=S)n3-c3ccccc3)c2=O)c(OC)c1	ClpP mod 11.2µM
Cc1cccc(N2C(=O)NC(=O)/C(=C/c3ccc([N+](=O)[O-])o3)C2=O)c1	TrxR1 inh 12.6µM
COc1ccc(OC)c(N2C(=O)/C(=C/c3ccco3)C(=O)NC2=S)c1	TrxR1 inh 28.2µM
Cc1c(C=C2C(=O)N(C)C(=S)N(C)C2=O)c2ccccc2n1CC(=O)NCC1CCCO1 (centres undefined)	TrxR1 inh 12.6µM
COCCCn1c(N)c(C(=O)OCCOC)c2nc3ccccc3nc21	none
Cc1ccc(NC(=O)c2cc(S(=O)(=O)N3CCOCC3)c(Cl)cc2Cl)cc1	miR-21 reporter inconclusive
Clc1ccccc1C(c1ccccc1)(c1ccccc1)n1cccn1	none (no result: miR-21 reporter, ClpP mod, TrxR1 inh, TrxR1 substrate)
C=CCn1c(O)c(C(C)=NCCCN(C)C)c(=O)[nH]c1=O	ClpP mod 14.1µM
COc1cc(O)c(C(=O)O)c(-c2cc(O)c(O)cc2C)c1	TrxR1 inh 0.794µM
Cc1cc(C)c(C(=O)CN2CCOCC2)c(C)c1	ClpP mod 31.6µM
C[C@@]12CC3CC(N)(C1)C[C@@](C)(C3)C2	none (no result: miR-21 reporter, ClpP mod, TrxR1 inh, TrxR1 substrate)
O=C(Nc1ccc2nc(SCC(=O)N3CCCc4ccccc43)sc2c1)c1cccc(F)c1	ClpP mod 12.6µM
O=C1NC(=S)NC(=O)C1=Cc1ccc(OCC(=O)N2CCCC2)cc1	TrxR1 inh 5.62µM
Cc1cccc(N2C(=O)/C(=C/c3ccc(CN(CCC#N)S(C)(=O)=O)o3)C(=O)NC2=S)c1	TrxR1 inh 7.94µM
Nc1ccccc1C(=O)OC1CSC1	ClpP mod 28.2µM
CC1(C)[C@H](C(=O)O[C@H](C#N)c2cccc(Oc3ccccc3)c2)[C@@H]1C=C(Br)Br	none (no result: miR-21 reporter, ClpP mod, TrxR1 inh, TrxR1 substrate)
COC(=O)[C@]1(C)CC[C@@]2(C)CC[C@@]3(C)C4=CC=C5C(=CC(=O)C(O)=C5C)[C@@]4(C)CC[C@@]3(C)C2C1 (some centres undefined)	none (no result: miR-21 reporter, ClpP mod, TrxR1 inh, TrxR1 substrate)
COc1ccc(-n2c(=O)[nH]c3ccccc3c2=O)c(OC)c1	none
CCOP(=O)(C1=C(O)C(=O)C(C(C)(C)C)=CC1=O)c1ccccc1 (centres undefined)	TrxR1 inh 4.47µM (no result: ClpP mod)
CCCCN1CC(O)=C(c2nc3ccccc3s2)C1=N	none
CCOP(=O)(OCC)C(O)c1ccccc1 (centres undefined)	none
CCOc1ccc(N2C(=O)/C(=C/c3ccc(C)o3)C(=O)NC2=S)cc1	TrxR1 inh 25.1µM
CC(C)C[C@H]1C(=O)N2CCC[C@H]2[C@]2(O)O[C@](NC(=O)[C@@H]3C=C4c5cccc6[nH]cc(c56)C[C@H]4N(C)C3)(C(C)C)C(=O)N12	TrxR1 inh 15.8µM (no result: miR-21 reporter, Anesthetic bind)
Cc1nn(Cc2ccccc2)c(C)c1C=C1C(=O)NC(=S)NC1=O	TrxR1 inh 8.91µM
CC1(O)CCC2C3CCC4=CC(=O)CCC4=C3C=CC21C (centres undefined)	none (no result: miR-21 reporter, Anesthetic bind, ClpP mod)
